Assay results from paper PMC11062922 (Nature Chemical Biology, 2023).
Where two headings read alike, the source gives them in different places.

Assays:
Set-up in all cases: species or system human, MV4-11 + K-562 + COLO205 + SK-N-BE2 + OVCAR-8
[1] = test system: CSNK1D; settings: read-out: apparent Kd, n = 1
[2] = test system: CSNK1E; settings: read-out: apparent Kd, n = 1
[3] = test system: MAP2K2; settings: read-out: apparent Kd; compound concentrations:100 nM and 1000 nM (sheet 'Samples'); n = 1
[4] = test system: MAPK11; settings: read-out: apparent Kd; compound concentrations:100 nM and 1000 nM (sheet 'Samples'); n = 1
[5] = test system: MAPK14; settings: read-out: apparent Kd, n = 1
[6] = test system: MAPKAPK2; settings: read-out: apparent Kd, n = 1
[7] = test system: RAB6A;RAB6B; settings: read-out: apparent Kd; compound concentrations:100 nM and 1000 nM (sheet 'Samples'); n = 1
[8] = test system: CLK1; settings: read-out: apparent Kd; compound concentrations: 100 nM and 1000 nM (sheet 'Samples'), CATDS: 0.13184639507044499; n = 1
[9] = test system: CLK4; settings: read-out: apparent Kd; compound concentrations: 100 nM and 1000 nM (sheet 'Samples'), CATDS: 0.153440234991533; n = 1
[10] = test system: GAK; settings: read-out: apparent Kd; compound concentrations: 100 nM and 1000 nM (sheet 'Samples'), CATDS: 0.13551111713290001; n = 1
[11] = test system: MAPK8; settings: read-out: apparent Kd; compound concentrations: 100 nM and 1000 nM (sheet 'Samples'), CATDS: 0.168882234188796; n = 1
[12] = test system: MAPK9; settings: read-out: apparent Kd, compound concentrations: 100 nM and 1000 nM (sheet 'Samples'), n = 1
[13] = test system: TTK; settings: read-out: apparent Kd; compound concentrations: 100 nM and 1000 nM (sheet 'Samples'), CATDS: 0.53372982121950996; n = 1
[14] = test system: DYRK1A; settings: read-out: apparent Kd; compound concentrations: 100 nM and 1000 nM (sheet 'Samples'), CATDS: 0.124378507371426; n = 1
[15] = test system: LATS1; settings: read-out: apparent Kd; compound concentrations: 100 nM and 1000 nM (sheet 'Samples'), CATDS: 0.13446121771830499; n = 1
[16] = test system: NNT; settings: read-out: apparent Kd; compound concentrations: 100 nM and 1000 nM (sheet 'Samples'), CATDS: 0.14488734368084999; n = 1
[17] = test system: PKN2; settings: read-out: apparent Kd, compound concentrations: 100 nM and 1000 nM (sheet 'Samples'), n = 1
[18] = test system: RPS6KB1; settings: read-out: apparent Kd; compound concentrations: 100 nM and 1000 nM (sheet 'Samples'), CATDS: 0.17749177686381501; n = 1
[19] = test system: CSNK1A1; settings: read-out: apparent Kd, compound concentrations: 100 nM and 1000 nM (sheet 'Samples'), n = 1
[20] = test system: IARS; settings: read-out: apparent Kd; compound concentrations:100 nM and 1000 nM (sheet 'Samples'); n = 1
[21] = test system: NQO1; settings: read-out: apparent Kd; compound concentrations:100 nM and 1000 nM (sheet 'Samples'); n = 1
[22] = test system: MYLK3; settings: read-out: apparent Kd; compound concentrations: 100 nM and 1000 nM (sheet 'Samples'), CATDS: 0.254967092830167; n = 1
[23] = test system: TP53RK; settings: read-out: apparent Kd; compound concentrations: 100 nM and 1000 nM (sheet 'Samples'), CATDS: 0.27535936863047; n = 1
[24] = compound concentrations:100 nM and 1000 nM (sheet 'Samples')

With `CCc1ccc(Oc2nccc(-c3c(-c4ccc(F)cc4)ncn3C3CCNCC3)n2)cc1` [SB-242719] as the compound, how does the potency estimated from few doses [1, 24] read?
Its potency estimated from few doses is 0.419 µM.

And the potency estimated from few doses [2, 24]?
Its potency estimated from few doses is 0.76 µM.

And the potency estimated from few doses [3]?
Its potency estimated from few doses is 2.28 µM.

And the potency estimated from few doses [4]?
Its potency estimated from few doses is 0.779 µM.

And the potency estimated from few doses [5, 24]?
Its potency estimated from few doses is 0.0244 µM.

What about the potency estimated from few doses [6, 24] of the same compound?
Its potency estimated from few doses is 0.0133 µM.

What about the potency estimated from few doses [7] of the same compound?
Its potency estimated from few doses is 1.36 µM.

How did the potency estimated from few doses [8] turn out when `CNc1nc(Nc2ccc(C(=O)N3CCOCC3)cc2OC)nc2[nH]cc(Cl)c12` [JH-II-127] was run?
Its potency estimated from few doses is 1.09 µM.

And the potency estimated from few doses [9]?
Its potency estimated from few doses is 0.722 µM.

What about the potency estimated from few doses [10] of the same compound?
Its potency estimated from few doses is 1 µM.

And the potency estimated from few doses [11]?
Its potency estimated from few doses is 0.575 µM.

What about the potency estimated from few doses ([12]; CATDS: 0.14872410543912701) of the same compound?
Its potency estimated from few doses is 0.781 µM.

And the potency estimated from few doses [13]?
Its potency estimated from few doses is 0.0761 µM.

Which potency estimated from few doses ([1]; compound concentrations: 100 nM and 1000 nM (sheet 'Samples'), CATDS: 0.159181013373493) does the source give for `CCc1nccc2c1nc(-c1nonc1N)n2CC` [SB-751148] here?
Its potency estimated from few doses is 1.09 µM.

What about the potency estimated from few doses ([2]; compound concentrations: 100 nM and 1000 nM (sheet 'Samples'), CATDS: 0.120883925571631) of the same compound?
The potency estimated from few doses was 1.96 µM.

What about the potency estimated from few doses [14] of the same compound?
The potency estimated from few doses was 1.83 µM.

What about the potency estimated from few doses [15] of the same compound?
Its potency estimated from few doses is 1.53 µM.

What about the potency estimated from few doses [16] of the same compound?
The potency estimated from few doses was 1.31 µM.

And the potency estimated from few doses ([17]; CATDS: 0.15546286258013101)?
Its potency estimated from few doses is 1.14 µM.

What about the potency estimated from few doses [18] of the same compound?
The potency estimated from few doses was 0.902 µM.

Which results are given for `CCc1cccc(NC(=O)Nc2ccc(Oc3ccc4nc(NC(=O)OC)[nH]c4c3)cc2)c1` [GW673715X]?
potency estimated from few doses ([1]; compound concentrations: 100 nM and 1000 nM (sheet 'Samples'), CATDS: 0.27728092810056698): 0.739 µM; potency estimated from few doses ([2]; compound concentrations: 100 nM and 1000 nM (sheet 'Samples'), CATDS: 0.214439081495093): 1.27 µM; potency estimated from few doses ([5]; compound concentrations: 100 nM and 1000 nM (sheet 'Samples'), CATDS: 0.234253056752116): 1.03 µM; potency estimated from few doses ([6]; compound concentrations: 100 nM and 1000 nM (sheet 'Samples'), CATDS: 0.28890607877709801): 0.685 µM

Which potency estimated from few doses ([19]; CATDS: 0.128304526213217) does the source give for `Fc1ccc(-c2ncn(CCCNCc3ccccc3)c2-c2ccncc2)cc1` [SB-210486] here?
The potency estimated from few doses was 1.36 µM.

What about the potency estimated from few doses ([1]; compound concentrations: 100 nM and 1000 nM (sheet 'Samples'), CATDS: 0.26868989903925999) of the same compound?
Its potency estimated from few doses is 0.28 µM.

What about the potency estimated from few doses ([2]; compound concentrations: 100 nM and 1000 nM (sheet 'Samples'), CATDS: 0.162916255761588) of the same compound?
Its potency estimated from few doses is 0.716 µM.

What about the potency estimated from few doses ([5]; compound concentrations: 100 nM and 1000 nM (sheet 'Samples'), CATDS: 0.19130895998185199) of the same compound?
The potency estimated from few doses was 0.509 µM.

What about the potency estimated from few doses ([12]; CATDS: 0.114122400306413) of the same compound?
The potency estimated from few doses was 2.07 µM.

What about the potency estimated from few doses ([6]; compound concentrations: 100 nM and 1000 nM (sheet 'Samples'), CATDS: 0.22954264686774201) of the same compound?
Its potency estimated from few doses is 0.363 µM.

`Fc1ccc(-c2ncn(C3CCNCC3)c2-c2ccnc(Oc3ccc(Oc4ccccc4)cc3)n2)cc1` [SB-245392] was tested. Which potency estimated from few doses [1, 24] did it give?
The potency estimated from few doses was 0.616 µM.

And the potency estimated from few doses [2, 24]?
Its potency estimated from few doses is 1.2 µM.

What about the potency estimated from few doses [20] of the same compound?
Its potency estimated from few doses is 2.11 µM.

What about the potency estimated from few doses [5, 24] of the same compound?
The potency estimated from few doses was 0.571 µM.

What about the potency estimated from few doses [21] of the same compound?
Its potency estimated from few doses is 1.71 µM.

`Cc1ccc(-c2cc3c(NC(=O)C4CC4)ncnc3o2)cc1` [GW819230X] was tested. Which potency estimated from few doses ([19]; CATDS: 0.241580521879566) did it give?
The potency estimated from few doses was 2.13 µM.

And the potency estimated from few doses [22]?
The potency estimated from few doses was 1.91 µM.

And the potency estimated from few doses ([17]; CATDS: 0.232185519076441)?
Its potency estimated from few doses is 2.32 µM.

And the potency estimated from few doses [23]?
Its potency estimated from few doses is 1.65 µM.
